From PubChem BioAssay AID1458 (National Center for Advancing Translational Sciences (NCATS), 2008)
Out of some 210,000 compounds screened, about 5,900 (2.8%) were called active. Inconclusive results (about 5%) are left out. The list comes from a sample in which actives are over-represented; it also holds similar structures and randomly drawn compounds. Unmarked numbers belong to inactive results. Calls follow the shape of the dose curve; as a rule, active = well fitted activation curve with a large enough effect; inconclusive = small, poorly fitted or top-dose-only effect; inactive = no such curve, though single readings can be large or run the other way.

Assay: qHTS Assay for Enhancers of SMN2 Splice Variant Expression; also: nearly all actives have a fitted effect of over 55% in size; as to activity change, positive = activation: % of control where 0% means no effect
Settings: HEK293 SMN2-luciferase splicing reporter, luminescence, 30-36 h; series mostly up to 46.1 µM; activity change, positive = activation: at the top concentration
Summary of the method: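 qHTS luciferase splicing reporter: luminescence rises when SMN2 exon 7 is included in transfected HEK293 cells. Compound exposure lasted 30-36 h at 37C, with 4.5 mM final sodium butyrate as control, followed by a ONE-Glo read.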
Potency is read from the fitted curve at half-maximal effect.

Structure (SMILES)	Potency	activity change, positive = activation
CCC1CCCCN1S(=O)(=O)c1ccc(NC(=O)c2cc(=O)c3ccccc3o2)cc1 (stereo not given)	–	17%
CSc1ccccc1-c1nnc(-c2ccc(Cl)cc2)o1	14.1 µM (active)	–
C/C(=N\Nc1ncc(Cl)cc1Cl)c1cccs1	11.2 µM (active)	–
CC(C)Cn1c(=O)c2ccccc2n2c(CCC(=O)N3CCN(c4cccc(Cl)c4)CC3)nnc12	–	-5.96%
CCOC(=O)C1CCCN(C(=O)Cn2ncc3c(C)n(Cc4ccc(F)cc4)c(C)c3c2=O)C1 (stereo not given)	–	-22.8%
NC1=NC(c2cc(F)cc(F)c2)n2c(nc3ccccc32)N1 (stereo not given)	–	2.06%
CCOC(=O)c1ccc(N2C(=O)c3[nH]nc(-c4ccccc4)c3C2c2ccc(C(C)C)cc2)cc1 (stereo not given)	–	-15.6%
Cc1c(NC(=O)c2cc(=O)c3ccccc3o2)c(=O)n(-c2ccccc2)n1C	–	-4.74%
CCC(=O)Nc1sc(C(=O)Nc2ccccc2)c(C)c1C(=O)OC	3.55 µM (active)	–
Cc1ccc(C)c(Cn2c(CCCNC(=O)C3CCCCC3)nc3ccccc32)c1	–	-1.77%
COc1ccc(S(=O)(=O)c2c(Nc3cccc(Cl)c3)sc(C(=O)c3ccccc3)c2N)cc1	–	-25.5%
CCCn1c(C)cc(/C=C(\C#N)C(=O)OCC(=O)Nc2cc(OC)c(OC)c(OC)c2)c1C	14.1 µM (active)	–
CCOC(=O)N1CCc2c(sc3c2c(=O)n(-c2ccc(CC)cc2)c(=O)n3C)C1	–	-4.84%
COc1ccc(Br)cc1C(=O)NC(=S)Nc1cc(-c2nc3ccccc3[nH]2)ccc1C	–	-3.02% [at 1.84 µM]
Cc1cccc2c1-c1sc(C(=O)Nc3ccc(F)cc3F)cc1CO2	–	-7.99%
O=C(CCS(=O)(=O)c1cc(Br)cc2c1N(C(=O)C1CC1)CC2)Nc1ccc(C(F)(F)F)cc1	–	1.62%
O=C(c1cc(-c2cccs2)on1)N1CCCCC1	14.1 µM (active)	–
COc1cccc(C(=O)c2sc3nc(-c4ccccc4)cc(C(F)(F)F)c3c2N)c1	–	-9.67%
Cc1ccc(OCCn2c(CNc3ccccc3C)nc3ccccc32)cc1	–	4.39%
CC(C)c1ccc(Nc2nnc(SCC(=O)c3nnc(-c4ccccc4)o3)s2)cc1	10 µM (active)	–
O=C(NC1CC1)c1ccc(-c2ccccc2)cc1	11.2 µM (active)	–
O=C(Cc1ccccc1)NNC(=O)C1CCN(c2ncccn2)CC1	–	4.38%
COc1ccc(C(=O)/C=C/Nc2ccccn2)cc1	1.41 µM (active)	–
Cc1ccccc1OCC(=O)Nc1c(C(=O)Nc2ccccc2F)oc2ccccc12	–	13.5%
CC1CCC2(CC1)N=C(c1ccccc1)C(=O)N2CC(=O)Nc1ccc(F)c(Cl)c1 (stereo not given)	–	6.66%
O=C(CN1C(=O)COc2ccccc21)Nc1ccc(F)cc1	–	6.4%
COCc1nnc(NC(=O)c2ccc3c(c2)OCO3)s1	14.1 µM (active)	–

Structure (SMILES)	Potency	activity change, positive = activation
O=C(O)c1ccc(N=NN2CCOCC2)cc1	–	-3.34% [at 1.84 µM]
CCOC(=O)c1ccccc1NC(=O)c1nn(-c2ccc(OC)c(Cl)c2)c(=O)c2c1c1ccccc1n2C	–	-6.12%
O=C(NCCCO)c1nn(-c2ccc(Cl)cc2)nc1CO	–	-6.62%
NC(=S)N/N=C/c1ccc([N+](=O)[O-])cc1	–	-8.3%
CC1CCN(C(=O)Cn2c(=O)n(-c3ccc(Cl)cc3)c(=O)c3c4c(sc32)CCC4)CC1	–	2.56%
COc1ccc(-c2c(C)nn3c(N4CCC(C(=O)NCCC(C)C)CC4)cc(C)nc23)cc1OC	–	-0.433%
COc1cc(/C=N/O)ccc1OCc1ccc([N+](=O)[O-])cc1	14.1 µM (active)	–
c1ccc(CCc2nc(-c3ccncc3)no2)cc1	–	24%
O=C(Nc1cccc(-c2nc3ncccc3o2)c1)c1ccco1	–	-8.65%
CCOc1ccc(-c2cc3nc(C4CCN(C(=O)OC(C)(C)C)CC4)c(C(=O)Nc4cccc(CC)c4)cn3n2)cc1	–	6.72%
COc1ccccc1NC(=O)CSc1oc(-c2ccco2)nc1S(=O)(=O)c1ccc(Br)cc1	–	2.03%
CCCCCCn1nnc2sc(-c3ccccc3)cc2c1=O	–	-11.4%
O=C(Nc1ccc(OC(F)(F)F)cc1)C1CCCN(S(=O)(=O)c2ccc(Br)s2)C1 (stereo not given)	–	-5.28%
CCc1ccccc1NC(=O)c1cc(-c2ccc3c(c2)OCO3)on1	–	2.35%
COc1cc(/C=N/n2c(C)n[nH]c2=S)ccc1OCc1ccccc1	12.6 µM (active)	–
CCOC(=O)Cc1ccc(NC(=O)Nc2c[nH]c(=O)[nH]c2=O)cc1	–	-3.88%
COc1ccc(CNC(=O)Cc2coc3ccc(C(C)C)cc23)cc1	–	-4.8%
COc1ccc(C)cc1-n1c(-c2ccc(C)cc2)cc2c1CC(C)(C)CC2=O	–	10.6%
COc1cc(OC)cc(-c2nc3nc(C)c(CCC(=O)Nc4ccc(C)cc4)c(C)n3n2)c1	–	-1.68%
O=C(OCc1ccc([N+](=O)[O-])cc1)c1ccccn1	–	1.36%
Cc1ccc(-n2nc(C)c(C(=O)O)c2-n2cccc2)cc1	–	3.71%
CCC(=O)N1CCc2cc(Br)cc(S(=O)(=O)CCC(=O)N3CCN(c4ccc(F)cc4)CC3)c21	–	10.4%
COc1ccc(C(=O)NCc2cn3ccccc3n2)cc1	–	-14%
Nc1ccccc1N	11.2 µM (active)	–
COc1ccc(C(=O)Nc2nonc2-c2ccc(OC)c(OC)c2)cc1Cl	–	-19%
COc1ccc(Cl)cc1NC(=O)CSc1nc(-c2cccs2)cc(C(F)(F)F)n1	–	-0.0208%
N#CC(=C1SC=CS1)c1nc(-c2ccccc2)cs1	11.2 µM (active)	–

Structure (SMILES)	Potency	activity change, positive = activation
CCc1cc2c(cc3c(=O)n(CC(=O)NCc4cccc(Cl)c4)nc(CC)n32)s1	–	-8.46%
CCOc1ccc(C(=O)c2cn(Cc3ccccc3OC)c3ccc(F)cc3c2=O)cc1	–	6.96%
COc1ccc2[nH]c(=O)c(-c3noc(-c4ccc(F)cc4)n3)cc2c1	–	17%
COc1cc(C(=O)N(Cc2ccc(C(C)C)cc2)C2CCS(=O)(=O)C2)cc(OC)c1OC (stereo not given)	–	-5.52%
COc1ccc(N2CCN(C(=O)C3CCCN(C(=O)c4cc5sccc5n4C)C3)CC2)cc1 (stereo not given)	–	-34.1%
CCCCC12CN3CC(C)(CN(C1)C3c1ccc(O)c(OC)c1)C2=O (stereo not given)	–	1.53%
Cc1ccc(-c2cc(N)n(Cc3cccc(Cl)c3)n2)cc1	–	-34%
CC(C)=C(NC(=O)c1ccccc1)C(=O)N/N=C(\C)c1ccccc1O	–	-18.1%
O=C(/C=C/c1cnc2ccccc2n1)NC1CCCCCC1	11.2 µM (active)	–
Cc1ccc(-c2cc(-c3coc4ccccc4c3=O)c3c(n2)-c2cc(Cl)ccc2OC3)cc1	–	-0.83%
CCn1c(=O)cc(OCC(=O)Nc2cc(Cl)c(OC)cc2OC)c2ccccc21	–	7.37%
O=C1CC(c2ccc(F)cc2F)c2cc3c(cc2N1)OCO3 (stereo not given)	–	1.33%
Cc1cc(C)cc(NC(=O)Cc2csc(C)n2)c1	–	-8.87%
O=C(/C=C\c1cn(-c2ccccc2)nc1-c1cccs1)N1CCOCC1	–	26.2%
COc1cc(Nc2nc(-c3ccc(OC)c(OC)c3)nc3ccccc23)cc(OC)c1	–	-30%
Cc1cc2c(cc1C)C(c1cccc(OC(C)C)c1)CC(=O)N2 (stereo not given)	–	5.65%
COc1ccccc1CNc1nc2ccc(Cl)cc2n2cnnc12	–	-0.672%
Cc1ccccc1C(=O)Nc1ccc(N2CCCCCC2)cc1	12.6 µM (active)	–
Cc1ccc(NC(=O)CN2c3ccccc3S(=O)(=O)c3ccccc32)cc1F	–	-8.12%
O=C(CC1Oc2ccccc2NC1=O)NCc1ccc(F)cc1 (stereo not given)	–	10.9%
CCOc1ccc2nc(N3CCCC(C(=O)Nc4cc(C)ccc4C)C3)sc2c1 (stereo not given)	14.1 µM (active)	–
O=C(CSCc1ccccc1)N1CCc2ccccc21	12.6 µM (active)	–
CC1=C(C(=O)OCc2ccc(C)cc2)C(c2c(Cl)cccc2Cl)CC(=O)N1 (stereo not given)	–	1.93%
CCc1nc2nc(C)cc(Nc3ccc(F)c(Cl)c3)n2n1	–	-8.09%
CCOC(=O)c1c(NC(=O)c2cc(CC)on2)sc(C(C)=O)c1C	–	9.96%
Cc1ccc(NC(=O)NC(=O)CSc2nnc(-c3ccc(OC(F)F)cc3)n2N)c(C)c1	–	-13.8%
Cn1c(=O)cc(OCC(=O)N2CCN(c3ccccc3)CC2)c2ccccc21	–	4.37%

Structure (SMILES)	Potency	activity change, positive = activation
COc1cc(CCC(=O)OCC(=O)Nc2cccc(S(N)(=O)=O)c2)cc(OC)c1OC	–	-9.52%
O=C(Nc1ccn(Cc2ccccc2)n1)c1n[nH]c([N+](=O)[O-])c1Cl	3.16 µM (active)	–
COc1ccccc1-c1nnc(SCC(=O)Nc2cc(C)on2)o1	–	-3.86%
O=C(/C=C/c1ccc2c(c1)OCO2)NCc1ccc(F)cc1	–	1.74%
Cc1ccc2oc(=O)c3cnn(CC(=O)NCc4ccccc4Cl)c3c2c1	–	-0.578%
COc1c(C)cccc1C(=O)Nc1cc(Cl)ccc1N1CCOCC1	–	11.4%
Cc1ccc(OCC(=O)Nc2ccc(S(=O)(=O)Nc3ccccn3)cc2)cc1	–	0.0786%
O=C(C1CCCN(S(=O)(=O)c2cccc3nonc23)C1)N1CCN(c2ccccc2F)CC1 (stereo not given)	–	-5.02%
COc1ccc(NC(=O)CC2COc3ccccc3O2)c(OC)c1 (stereo not given)	–	-9.35%
COc1ccc(-c2noc(CSc3ccc(C)cc3)n2)cc1	–	-14.2%
NC(=O)N1CCc2ccccc21	–	-6.27%
Cn1c2ccccc2c(=O)c2c(=O)n(Cc3ccco3)c(COc3ccccc3)nc21	35.5 µM (active)	–
Cc1nc(NC(=O)C23CCC(C)(C(=O)O2)C3(C)C)sc1C (stereo not given)	–	-0.0451%
COc1cccc(CNC(=O)C(NS(=O)(=O)c2ccc3nc(C)sc3c2)C(C)C)c1 (stereo not given)	–	-7.88%
CCSc1nnc(NC(=O)c2ccc(C)cc2)s1	14.1 µM (active)	–
Cc1c(N=Nc2ccc(N(C)C)cc2)c(=O)n(-c2ccccc2)n1C	10 µM (active)	–
O=C(NC1CCCC1)c1ccc(Br)s1	–	-8.19%
CCOc1ccc(N(Cc2ccccc2)C(=O)c2nc(S(C)(=O)=O)ncc2Cl)cc1	–	-86.3%
O=C(NNc1ncnc2c1cnn2-c1ccccc1)c1ccco1	–	-26.9%
O=C(Nc1nnc(SCc2ccccc2)s1)c1ccco1	–	39.9%
COc1ccc(NC(=O)c2ccco2)cc1NC(=O)c1ccc(C#N)cc1F	–	-1.6%
COc1cccc(C(=O)Nc2nc3ccc(S(C)(=O)=O)cc3s2)c1	–	18%
Cc1ccc(-c2noc(CSc3nnc(-c4ccc(Cl)cc4)n3C)n2)cc1	–	7.16%
CCCCCn1c(=O)[nH]c2cc(C(=O)Nc3cc(C)cc(C)c3)ccc2c1=O	–	-0.402%
